Several values for one entry are separate records, joined by “and”; a condition that tells them apart may be missing. Equal entries are not always repeated. In all, about 5,500 compounds went through this assay and about 2,000 (36%) were called active. Inconclusive results (about 18%) are left out. No stated cut-off is given here; in the data, active means normalized growth mostly below about 0.91 (no sharp cut-off); inconclusive means no clear call, values can overlap the other calls; inactive means mostly above about 0.92. Some of the results follow.
Assay: chemical genetic growth profiling, strain panel (AID 1159580);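 further: tested at 20 µM; growth read once vehicle control cultures reached saturation at 30 °C; 1 = growth at the plate median or of vehicle wells; lower values mean less growth of the strain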
Conditions: S. cerevisiae deletion strains, growth OD

Measured: normalized growth

COc1ccc2c(c1OC)C(=O)O[C@H]2[C@H]1c2cc3c(cc2CCN1C)OCO3
inactive: locus YAL013W, strain DEP1, hits give low values 0.997 | locus YAL021C, strain ccr4, hits give low values 0.987 | locus YAL026C, strain drs2, hits give low values 1.01 | locus YAL030W, strain snc1, hits give low values 1 | locus YBL061C, strain skt5, hits give low values 0.997 | locus YBR009C, strain hhf1, hits give low values 1.01 | locus YBR021W, strain FUR4, hits give low values 1 | locus YBR023C, strain chs3, hits give low values 0.988 | locus YBR171W, strain sec66, hits give low values 0.988 | locus YBR229C, strain ROT2, hits give low values 1.01 | locus YBR231C, strain swc5, hits give low values 1 | locus YBR279W, strain paf1, hits give low values 0.995 | locus YCL011C, strain gbp2, hits give low values 1 | locus YCL016C, strain dcc1, hits give low values 1 | locus YCL029C, strain bik1, hits give low values 1.02 | locus YCL061C, strain MRC1, hits give low values 1 | locus YCL069W, strain vba3, hits give low values 1 | locus YCR088W, strain abp1, hits give low values 1.01 | locus YDL005C, strain med2, hits give low values 0.997 | locus YDL035C, strain GPR1, hits give low values 1 | locus YDL040C, strain nat1, hits give low values 0.991 | locus YDL074C, strain BRE1, hits give low values 1.01 | locus YDL101C, strain DUN1, hits give low values 1.02 | locus YDL134C, strain PPH21, hits give low values 1 | locus YDL185W, strain tfp1, hits give low values 1 | locus YDL192W, strain arf1, hits give low values 1.01 | locus YDR001C, strain nth1, hits give low values 0.999 | locus YDR069C, strain doa4, hits give low values 1 | locus YDR101C, strain arx1, hits give low values 1 | locus YDR137W, strain rgp1, hits give low values 0.988 | locus YDR150W, strain NUM1, hits give low values 1 | locus YDR159W, strain sac3, hits give low values 0.989 | locus YDR162C, strain NBP2, hits give low values 0.966 | locus YDR195W, strain ref2 0.998 | locus YDR297W, strain sur2, hits give low values 1 | locus YDR318W, strain mcm21, hits give low values 1.01 | locus YDR334W, strain swr1, hits give low values 1 | locus YDR335W, strain msn5, hits give low values 0.989 | locus YDR388W, hits give low values 1.01 | locus YDR392W, strain spt3, hits give low values 0.928 | locus YDR502C, strain sam2, hits give low values 1 | locus YEL003W, strain gim4, hits give low values 0.998 | locus YEL037C, strain rad23, hits give low values 0.99 | locus YEL061C, strain CIN8 (second series), hits give low values 0.991 | locus YEL061C, strain CIN8, hits give low values 0.991 | locus YER015W, strain faa2, hits give low values 1 | locus YER016W, strain bim1, hits give low values 0.997 | locus YER110C, hits give low values 1.01 | locus YER111C, strain swi4, hits give low values 0.993 | locus YER155C, strain BEM2 (second series), hits give low values 0.994 | locus YER155C, strain BEM2, hits give low values 0.992 | locus YER167W, strain BCK2, hits give low values 1.01 | locus YFR010W, strain ubp6, hits give low values 1.01 | locus YGL078C, strain dbp3, hits give low values 1.01 | locus YGL086W, strain mad1, hits give low values 1 | locus YGL167C, strain pmr1, hits give low values 0.997 | locus YGL173C, strain kem1, hits give low values 0.993 | locus YGL227W, strain vid30, hits give low values 0.993 | locus YGL240W, strain doc1, hits give low values 1 | locus YGL248W, strain PDE1, hits give low values 1.01 | locus YGL253W, strain hxk2, hits give low values 0.994 | locus YGR078C, strain PAC10, hits give low values 0.992 | locus YGR135W, strain pre9, hits give low values 0.996 | locus YGR229C, strain SMI1, hits give low values 0.99 | locus YGR252W, strain gcn5, hits give low values 0.953 | locus YHR013C, strain ard1, hits give low values 0.974 | locus YHR027C, strain rpn1, hits give low values 0.992 | locus YHR030C, strain SLT2, hits give low values 1.01 and 1.04 | locus YHR079C, strain IRE1 (second series), hits give low values 1.02 | locus YHR079C, strain IRE1, hits give low values 1.05 | locus YHR094C, strain hxt1, hits give low values 1.01 | locus YHR129C, strain ARP1, hits give low values 1.02 | locus YHR142W, strain chs7, hits give low values 0.995 | locus YHR200W, strain rpn10, hits give low values 1 | locus YIL066C, strain RNR3, hits give low values 1 | locus YIL073C, strain SPO22, hits give low values 0.997 | locus YIL125W, strain kgd1, hits give low values 1.01 | locus YIR030C, strain dcg1, hits give low values 1.02 | locus YJL092W, strain hpr5, hits give low values 0.999 | locus YJL095W, strain BCK1 (second series), hits give low values 1 | locus YJL095W, strain BCK1, hits give low values 1.02 | locus YJL115W, strain asf1, hits give low values 0.995 | locus YJL129C, strain trk1, hits give low values 0.992 | locus YJL134W, strain LCB3, hits give low values 1 | locus YJL154C, strain vps35, hits give low values 0.997 | locus YJL164C, strain tpk1, hits give low values 0.991 | locus YJL166W, strain qcr8, hits give low values 0.994 | locus YJL168C, strain set2, hits give low values 1.01 | locus YJL187C, strain SWE1 (second series), hits give low values 1.01 | locus YJL187C, strain SWE1, hits give low values 0.999 | locus YJR043C, strain POL32, hits give low values 1.01 | locus YJR066W, strain TOR1, hits give low values 0.976

Reference: PubChem BioAssay AID1159580 (chemical genetic matrix, 2015)
